Experimental data as given in PubChem BioAssay (NCATS).
Records with an inconclusive call do not appear. The source made the active and inactive calls. The call rests on the fitted dose curve; in most records, active means well fitted curve in the direction sought with a large enough effect; inconclusive means small, poorly fitted or top-dose-only effect, or another doubt; inactive means no such curve, though single readings can be large; an effect the other way counts as inactive or inconclusive.

Tests used:
[1] = molecular target: Cytochrome P450 3A4 (Homo sapiens) (UniProt P08684); experiment: qHTS Assay for Inhibitors and Substrates of Cytochrome P450 3A4 (AID 884); settings: recombinant CYP3A4, Luciferin-PPXE luminescence; series mostly up to 57.1 µM; further: nearly all actives have a fitted effect of over 50% in size; further: potency means the concentration at half of the fitted maximal effect
Summary of the method: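 Luminescent readout of luciferin produced by CYP3A4 (20 nM) dealkylation of Luciferin-PPXE, 25 uM (its KM). NADPH-driven reaction ran 60 min at RT after 10 min compound preincubation; data scaled to 57 uM ketoconazole as 100% inhibition.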

[2] = molecular target: DNA dC->dU-editing enzyme APOBEC-3G (Homo sapiens) (UniProt Q9HC16); experiment: qHTS for inhibitors of Vif-A3G interactions: Validation (AID 588379); settings: Vif-A3G protein interaction assay; series mostly up to 46.1 µM
Summary of the method: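 Yellow fluorescence (Ex 488, Em 500-530) of Vif-coexpressing HeLa A3G-eYFP cells, scanned by Acumen cytometer, reports blocked A3G degradation. Cells plated at 700/well overnight at 37 deg C before compound addition, then a further overnight compound incubation at 37 deg C.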

[3] = molecular target: Ubiquitin carboxyl-terminal hydrolase 1 (Homo sapiens) (UniProt O94782); experiment: Inhibitors of USP1/UAF1: Pilot qHTS (AID 504865); settings: purified USP1/UAF1, Ub-rhodamine cleavage fluorescence; series mostly up to 54.9 µM;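 further: rhodamine fluorescence freed from ubiquitin-rhodamine substrate followed over time; top concentration of the series differs between compounds; nearly all actives have a fitted effect of over 35% in size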
Summary of the method: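 1nM USP1/UAF1 + cpd, 15 min RT; start w/ Ub-Rho 150nM final; kinetic FL 480/540 nm, 6 reads q60 s. Buffer 50mM HEPES pH 7.8, 0.5mM EDTA, 1mM TCEP, 0.01% Tween-20, 0.1 mg/ml BSA.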

[4] = molecular target: Luciferin 4-monooxygenase (Photinus pyralis) (UniProt P08659); experiment: Biochemical firefly luciferase enzyme assay for NPC (AID 624030);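 further: purified P. pyralis luciferase at 10 nM with luciferin and ATP substrate; nearly all actives have a fitted effect of over 70% in size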; settings: purified P. pyralis luciferase, luminescence, 5 min; series mostly up to 58.6 µM
Summary of the method: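 Direct inhibition of firefly luciferase enzyme (10 nM final, 50 mM Tris Acetate) assessed by luminescence within 5 minutes. Percent activity scaled between DMSO and PTC124 positive control, with concentration-effect curves classified by fit quality and response.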

7G8 = experiment: qHTS profiling for inhibitors of Plasmodium falciparum proliferation (AID 504749); further: nearly all actives have a fitted effect of over 60% in size; further: potency means the concentration at half of the fitted maximal effect; settings: P. falciparum in erythrocytes, SYBR Green DNA, 72 h; series mostly up to 28.7 µM
Summary of the method: (§1)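 SYBR Green fluorescence of parasite DNA, read after lysis and overnight dark incubation, measured growth over 72 h in erythrocyte culture at 0.3% parasitemia and 2.5% hematocrit. Data normalised to DMSO and 0.29 uM artemisinin, with plate-drift correction.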

CP194 = experiment: as above; settings: P. falciparum in erythrocytes, SYBR Green DNA, 72 h; series mostly up to 28.7 µM
Summary of the method: as §1

CP201 = experiment: as above; settings: P. falciparum in erythrocytes, SYBR Green DNA, 72 h; series mostly up to 28.7 µM
Summary of the method: as §1

CP215 = experiment: as above; settings: P. falciparum in erythrocytes, SYBR Green DNA, 72 h; series mostly up to 28.7 µM
Summary of the method: as §1

CP250 = experiment: as above; settings: P. falciparum in erythrocytes, SYBR Green DNA, 72 h; series mostly up to 28.7 µM
Summary of the method: as §1

CP256 = experiment: as above; settings: P. falciparum in erythrocytes, SYBR Green DNA, 72 h; series mostly up to 28.7 µM
Summary of the method: as §1

CP262 = experiment: as above; settings: P. falciparum in erythrocytes, SYBR Green DNA, 72 h; series mostly up to 28.7 µM
Summary of the method: as §1

CP265 = experiment: as above; settings: P. falciparum in erythrocytes, SYBR Green DNA, 72 h; series mostly up to 28.7 µM
Summary of the method: as §1

CP291 = experiment: as above; settings: P. falciparum in erythrocytes, SYBR Green DNA, 72 h; series mostly up to 28.7 µM
Summary of the method: as §1

CP305 = experiment: as above; settings: P. falciparum in erythrocytes, SYBR Green DNA, 72 h; series mostly up to 28.7 µM
Summary of the method: as §1

CP325 = experiment: as above; settings: P. falciparum in erythrocytes, SYBR Green DNA, 72 h; series mostly up to 28.7 µM
Summary of the method: as §1

CP335 = experiment: as above; settings: P. falciparum in erythrocytes, SYBR Green DNA, 72 h; series mostly up to 28.7 µM
Summary of the method: as §1

Dd2 = experiment: as above; settings: P. falciparum in erythrocytes, SYBR Green DNA, 72 h; series mostly up to 28.7 µM
Summary of the method: as §1

GB4 = experiment: as above; settings: P. falciparum in erythrocytes, SYBR Green DNA, 72 h; series mostly up to 28.7 µM
Summary of the method: as §1

PC15 = experiment: as above; settings: P. falciparum in erythrocytes, SYBR Green DNA, 72 h; series mostly up to 28.7 µM
Summary of the method: as §1

TAB109 = experiment: as above; settings: P. falciparum in erythrocytes, SYBR Green DNA, 72 h; series mostly up to 28.7 µM
Summary of the method: as §1

Measured: Potency

Luciferin 4-monooxygenase (Photinus pyralis), sequence (P08659 whole entry, looked up): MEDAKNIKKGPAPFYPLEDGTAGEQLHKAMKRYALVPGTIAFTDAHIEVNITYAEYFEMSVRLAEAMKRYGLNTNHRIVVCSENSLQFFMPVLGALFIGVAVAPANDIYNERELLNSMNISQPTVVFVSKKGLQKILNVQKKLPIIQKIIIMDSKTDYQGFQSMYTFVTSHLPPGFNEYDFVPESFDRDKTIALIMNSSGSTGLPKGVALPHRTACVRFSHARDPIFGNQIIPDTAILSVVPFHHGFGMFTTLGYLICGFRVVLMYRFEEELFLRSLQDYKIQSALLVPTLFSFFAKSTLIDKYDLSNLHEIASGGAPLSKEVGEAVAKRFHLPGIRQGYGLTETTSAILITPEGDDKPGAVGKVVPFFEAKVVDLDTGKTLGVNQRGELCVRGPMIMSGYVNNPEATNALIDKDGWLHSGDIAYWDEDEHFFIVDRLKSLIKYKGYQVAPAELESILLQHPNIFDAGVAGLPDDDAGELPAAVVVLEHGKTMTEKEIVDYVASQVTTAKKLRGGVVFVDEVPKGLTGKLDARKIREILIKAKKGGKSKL
Cytochrome P450 3A4 (Homo sapiens), sequence (P08684 whole entry, looked up): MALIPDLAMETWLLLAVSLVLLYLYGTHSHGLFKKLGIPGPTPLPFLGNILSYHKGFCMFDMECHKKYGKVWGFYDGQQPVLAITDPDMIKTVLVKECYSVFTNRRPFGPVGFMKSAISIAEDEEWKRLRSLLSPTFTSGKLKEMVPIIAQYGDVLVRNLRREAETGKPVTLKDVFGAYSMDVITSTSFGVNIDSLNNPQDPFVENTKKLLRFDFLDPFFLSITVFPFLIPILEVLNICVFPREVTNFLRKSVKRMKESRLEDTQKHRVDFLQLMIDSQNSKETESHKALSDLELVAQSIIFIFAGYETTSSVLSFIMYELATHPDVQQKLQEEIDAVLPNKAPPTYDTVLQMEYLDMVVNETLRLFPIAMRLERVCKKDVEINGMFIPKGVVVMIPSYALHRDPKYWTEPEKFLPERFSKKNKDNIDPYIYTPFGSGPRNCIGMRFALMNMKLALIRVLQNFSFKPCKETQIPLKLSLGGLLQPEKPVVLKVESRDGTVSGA
Ubiquitin carboxyl-terminal hydrolase 1 (Homo sapiens), sequence (O94782 whole entry, looked up): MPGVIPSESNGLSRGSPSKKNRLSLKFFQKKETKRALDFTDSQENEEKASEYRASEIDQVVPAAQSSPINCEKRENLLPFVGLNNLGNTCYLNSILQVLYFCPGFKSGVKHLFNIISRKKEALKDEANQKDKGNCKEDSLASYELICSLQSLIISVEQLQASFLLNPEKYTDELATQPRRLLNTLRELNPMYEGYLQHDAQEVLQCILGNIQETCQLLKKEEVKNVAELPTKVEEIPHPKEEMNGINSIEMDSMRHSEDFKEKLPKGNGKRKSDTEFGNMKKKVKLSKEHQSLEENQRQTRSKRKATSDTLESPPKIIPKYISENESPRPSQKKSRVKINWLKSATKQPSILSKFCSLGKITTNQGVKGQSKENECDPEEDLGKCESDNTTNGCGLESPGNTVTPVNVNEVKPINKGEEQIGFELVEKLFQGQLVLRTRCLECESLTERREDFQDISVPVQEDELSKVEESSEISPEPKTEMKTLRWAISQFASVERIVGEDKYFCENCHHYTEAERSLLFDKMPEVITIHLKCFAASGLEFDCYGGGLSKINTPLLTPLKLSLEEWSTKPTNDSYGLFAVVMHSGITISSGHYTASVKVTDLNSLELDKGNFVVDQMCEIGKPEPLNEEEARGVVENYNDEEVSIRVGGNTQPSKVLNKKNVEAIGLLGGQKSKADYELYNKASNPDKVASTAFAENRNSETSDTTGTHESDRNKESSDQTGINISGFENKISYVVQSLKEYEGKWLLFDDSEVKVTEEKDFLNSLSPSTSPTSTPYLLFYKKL
DNA dC->dU-editing enzyme APOBEC-3G (Homo sapiens), sequence (Q9HC16 whole entry, looked up): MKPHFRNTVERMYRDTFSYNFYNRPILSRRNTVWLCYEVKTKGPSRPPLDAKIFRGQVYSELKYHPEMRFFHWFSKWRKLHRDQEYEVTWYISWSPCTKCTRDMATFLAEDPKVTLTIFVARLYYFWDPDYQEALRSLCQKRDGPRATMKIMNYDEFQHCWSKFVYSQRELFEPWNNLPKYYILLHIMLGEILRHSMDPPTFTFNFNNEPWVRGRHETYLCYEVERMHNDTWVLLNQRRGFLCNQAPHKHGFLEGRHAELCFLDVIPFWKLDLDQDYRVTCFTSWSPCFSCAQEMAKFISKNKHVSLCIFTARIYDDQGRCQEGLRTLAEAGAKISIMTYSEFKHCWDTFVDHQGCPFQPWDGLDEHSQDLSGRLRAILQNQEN

COc1cc(=O)n(C)c2c(OCC(O)C(C)(C)O)cccc12 (stereo unspecified)
inactive: [1] | [2]

CN1C(=O)CCC1c1cccnc1 (stereo unspecified)
inactive: [1] | [3] | [2] | [4] | 7G8 | CP194 | CP201 | CP215 | CP250 | CP256 | CP262 | CP265 | CP291 | CP305 | CP325 | CP335 | Dd2 | GB4 | PC15 | TAB109

C[C@]12CCC(=O)C=C1CC[C@@H]1C2[C@@H](O)C[C@@]2(C)[C@H]1CC[C@]2(O)C(=O)CO (stereo partly specified)
inactive: [3] | [2]

N[C@H](Cc1ccc(O)c(O)c1)C(=O)O
inactive: CP250 | CP256 | CP265 | TAB109

NCCC(=O)NCCc1cnc[nH]1
inactive: [3]

NCCNC(=O)c1ccc(Cl)cc1
inactive: [2]

CN=C(N)NCCCC(N)C(=O)O (stereo unspecified)
inactive: [3] | [4] | 7G8 | CP194 | CP201 | CP215 | CP250 | CP256 | CP262 | CP265 | CP291 | CP305 | CP325 | CP335 | Dd2 | GB4 | PC15 | TAB109

OC[C@H]1O[C@@H](n2cnc3c(NCCc4ccccc4)ncnc32)[C@H](O)[C@H]1O
inactive: [1]

CN1C[C@H](C(=O)N[C@]2(C)O[C@@]3(O)C4CCCN4C(=O)[C@H](Cc4ccccc4)N3C2=O)C[C@@H]2c3cccc4[nH]cc(c34)C[C@H]21 (stereo partly specified)
active: 7G8 0.158 µM | CP250 11.2 µM | CP256 7.94 µM | CP265 5.62 µM | Dd2 2.82 µM | PC15 1.12 µM | TAB109 7.08 µM
inactive: [2]

CC(C)(C)[C@]1(O)CCN2CC3c4ccccc4CCc4cccc(c43)[C@@H]2C1 (stereo partly specified)
active: 7G8 11.2 µM | CP335 10.7 µM | Dd2 10 µM | GB4 9.53 µM
inactive: [4] | CP215 | CP305

CC(C)C[C@H]1C(=O)N2CCCC2[C@]2(O)O[C@](NC(=O)[C@@H]3C=C4c5cccc6[nH]c(Br)c(c56)C[C@H]4N(C)C3)(C(C)C)C(=O)N12 (stereo partly specified)
inactive: [4]
active: 7G8 0.708 µM | CP194 13.5 µM | CP201 13.5 µM | CP215 8.49 µM | CP250 12.6 µM | CP256 11.2 µM | CP262 8.49 µM | CP265 5.62 µM | CP291 10.7 µM | CP305 10.7 µM | CP325 9.53 µM | CP335 3.79 µM | Dd2 2.51 µM | GB4 6.01 µM | PC15 7.94 µM | TAB109 5.62 µM

COC(=O)c1c(-c2cc(OC)c(OC)c(OC)c2)c2ccc(OCc3ccccn3)cc2c(=O)n1-c1ccc(N)cc1
active: [1] 0.398 µM

COc1cc2c(cc1OC)C(c1ccccc1)CN(C)CC2 (stereo unspecified)
inactive: [3] | [4] | CP194 | CP201 | CP215 | CP262 | CP291 | CP305 | CP325 | PC15

CCCC(=O)NCCc1c2n(c3ccc(OC)cc13)Cc1ccccc1-2
active: [1] 2.51 µM

COc1ccc(CCNC[C@@H](O)c2ccc(O)cc2)cc1OC
inactive: [3] | [4] | 7G8 | CP194 | CP201 | CP215 | CP250 | CP256 | CP262 | CP265 | CP291 | CP305 | CP325 | CP335 | Dd2 | GB4 | PC15 | TAB109
